PubChem BioAssay (EPA / NIEHS)
Results filed as inconclusive are left out. The source made the active and inactive calls. The calls were made as follows: active = hit-call score of the fitted dose curve at least 0.9, where 1 is the maximum; inconclusive = response in the unintended direction; inactive = score below 0.9.

Target: Bile acid receptor (Homo sapiens) (UniProt Q96RI1)
Sequence (Q96RI1 whole entry, looked up): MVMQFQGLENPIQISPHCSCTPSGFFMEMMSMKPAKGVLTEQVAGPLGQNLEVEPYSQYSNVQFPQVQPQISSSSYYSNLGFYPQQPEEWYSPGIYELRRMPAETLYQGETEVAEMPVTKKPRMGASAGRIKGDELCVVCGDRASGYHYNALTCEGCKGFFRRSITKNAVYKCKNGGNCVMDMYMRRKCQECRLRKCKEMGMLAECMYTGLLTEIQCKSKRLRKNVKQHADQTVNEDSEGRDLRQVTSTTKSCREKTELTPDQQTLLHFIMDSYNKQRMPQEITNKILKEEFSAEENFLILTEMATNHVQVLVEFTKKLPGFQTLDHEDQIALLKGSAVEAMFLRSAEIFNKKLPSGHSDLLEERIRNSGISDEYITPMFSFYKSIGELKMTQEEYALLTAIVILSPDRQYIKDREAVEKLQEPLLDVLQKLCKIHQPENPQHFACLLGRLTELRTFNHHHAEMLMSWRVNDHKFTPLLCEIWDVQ
Experiment: ATG_FXR_TRANS: Attagene TRANS-FACTORIAL HepG2 Assay for Farnesoid X Receptor (FXR) (AID 2282979);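 also: hits raise reporter mRNA above DMSO so AC50 marks FXR activation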
Conditions: HepG2 Attagene TRANS FXR-GAL4 reporter transcription
How it was run: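 Transient transfection of HepG2 with multiplexed GAL4-UAS reporter units; exogenous FXR-GAL4 chimera. Dose 24 h → TriZol RNA → oligo(dT) RT → PCR, 6-FAM primer extension, HpaI cut → CE. Gain vs DMSO.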
For `CCCCCCCCCC`, the outcome was “inactive”.
In the case of `COCc1nnc(-c2ccc[n+]([O-])c2)n1-c1c(Cl)c(Cl)cc2[nH]c(=O)c(=O)[nH]c12`, the outcome is reported as “inactive”.
For `CCCCCCCCCCCCCCCCOS(=O)(=O)O`, the outcome was “inactive”.
For `Cn1c(=O)c2[nH]cnc2n(C)c1=O`, the outcome was “inactive”.
In the case of `O=C(O)c1ccc2c(c1)nc(C(=O)NC1CCN(C3CC3)CC1)n2Cc1cc(-c2ccc(Cl)s2)on1`, the outcome is reported as “inactive”.
In the case of `CC(C)CCCCCCOC(=O)C1CCCCC1C(=O)OCCCCCCC(C)C` (stereo not given), the outcome is reported as “inactive”.

Target: Oxysterols receptor LXR-alpha (Homo sapiens) (UniProt Q13133)
Sequence (Q13133 whole entry, looked up): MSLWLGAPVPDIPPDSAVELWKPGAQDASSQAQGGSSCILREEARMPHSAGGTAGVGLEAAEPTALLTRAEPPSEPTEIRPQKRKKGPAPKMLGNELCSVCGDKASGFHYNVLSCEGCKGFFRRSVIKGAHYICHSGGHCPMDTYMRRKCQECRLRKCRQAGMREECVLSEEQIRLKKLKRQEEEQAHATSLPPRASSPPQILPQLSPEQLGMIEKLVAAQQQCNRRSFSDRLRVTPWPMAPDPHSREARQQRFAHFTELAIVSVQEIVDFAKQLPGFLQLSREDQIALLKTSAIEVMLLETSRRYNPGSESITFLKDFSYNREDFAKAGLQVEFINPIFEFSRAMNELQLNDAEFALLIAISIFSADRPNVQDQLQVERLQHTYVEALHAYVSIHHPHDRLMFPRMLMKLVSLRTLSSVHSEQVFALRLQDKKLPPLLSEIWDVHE
Experiment: ATG_LXRa_TRANS: Attagene TRANS-FACTORIAL HepG2 Assay for human Liver X Receptor alpha (LXRa) (AID 2282980)
Conditions: HepG2 Attagene TRANS reporter, LXRa transactivation
How it was run: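 Transfect HepG2 with GAL4-UAS multiplex reporter constructs (TRANS format, chimeric receptor-GAL4); treat 24 h; extract RNA, reverse-transcribe, PCR-amplify, FAM-label, HpaI-digest; resolve fragments by capillary electrophoresis. Upward response vs DMSO.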
For `COS(C)(=O)=O`, the outcome was “inactive”.
For `c1ccc2ncccc2c1`, the outcome was “inactive”.
In the case of `Nc1ccn([C@@H]2O[C@H](CO)[C@@H](O)[C@@H]2O)c(=O)n1`, the outcome is reported as “inactive”.
With `O=C(O)CO` the outcome was “inactive”.
In the case of `O=C(N[C@H](CO)[C@H](O)c1ccc([N+](=O)[O-])cc1)C(Cl)Cl`, the outcome is reported as “inactive”.
With `OCC(CO)(CO)CO` the outcome was “inactive”.

Target: Hepatocyte nuclear factor 4-alpha (Homo sapiens) (UniProt P41235)
Sequence (P41235 whole entry, looked up): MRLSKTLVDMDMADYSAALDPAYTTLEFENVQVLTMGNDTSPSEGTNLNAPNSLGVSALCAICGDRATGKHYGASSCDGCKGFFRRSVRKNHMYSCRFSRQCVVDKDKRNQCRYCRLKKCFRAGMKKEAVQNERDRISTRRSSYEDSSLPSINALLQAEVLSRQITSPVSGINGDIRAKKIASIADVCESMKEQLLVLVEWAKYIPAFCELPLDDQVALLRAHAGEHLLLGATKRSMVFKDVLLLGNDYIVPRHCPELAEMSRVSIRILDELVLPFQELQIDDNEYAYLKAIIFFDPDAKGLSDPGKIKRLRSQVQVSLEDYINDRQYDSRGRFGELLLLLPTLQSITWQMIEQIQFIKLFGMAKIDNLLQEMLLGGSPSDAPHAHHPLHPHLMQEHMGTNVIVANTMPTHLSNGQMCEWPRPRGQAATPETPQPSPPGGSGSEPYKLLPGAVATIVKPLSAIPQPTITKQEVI
Experiment: ATG_HNF4a_TRANS: Attagene TRANS-FACTORIAL HepG2 Assay for human Hepatocyte Nuclear Factor 4 alpha (HNF4a) (AID 2282982)
Conditions: HepG2 HNF4a transactivation reporter, mRNA readout
How it was run: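 Multiplexed reporter assay: transfected HepG2, 24 h exposure, total RNA → oligo(dT) RT → PCR → 6-FAM extension → HpaI digest → CE fluorescence. DMSO = negative control.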
With `CC(=O)c1ccccc1` the outcome was “inactive”.
In the case of `CC1(C)C(=O)N(Cl)C(=O)N1Cl`, the outcome is reported as “inactive”.
In the case of `NC(N)=O`, the outcome is reported as “inactive”.
For `COS(C)(=O)=O`, the outcome was “inactive”.
With `c1ccc2ncccc2c1` the outcome was “inactive”.
With `CCCCCCOC(=O)CC(CC(=O)OCCCCCC)(OC(=O)CCC)C(=O)OCCCCCC` the outcome was “inactive”.
In the case of `CCCCCCCCCC`, the outcome is reported as “inactive”.
For `CC(C)CC(C)O` (stereo not given), the outcome was “inactive”.
For `COCc1nnc(-c2ccc[n+]([O-])c2)n1-c1c(Cl)c(Cl)cc2[nH]c(=O)c(=O)[nH]c12`, the outcome was “inactive”.
With `O=C(N[C@H](CO)[C@H](O)c1ccc([N+](=O)[O-])cc1)C(Cl)Cl` the outcome was “inactive”.
For `CCCCCCCC/C=C\CCCCCCCC(=O)OC[C@@H](O)[C@H]1OC[C@H](O)[C@H]1O`, the outcome was “inactive”.
With `OCC(CO)(CO)CO` the outcome was “inactive”.
For `O=S1(=O)CCCO1`, the outcome was “inactive”.
In the case of `Cn1c(=O)c2[nH]cnc2n(C)c1=O`, the outcome is reported as “inactive”.
For `O=C(O)c1ccc2c(c1)nc(C(=O)NC1CCN(C3CC3)CC1)n2Cc1cc(-c2ccc(Cl)s2)on1`, the outcome was “inactive”.

System: not listed separately
Experiment: ATG_M_06_TRANS: Attagene TRANS-FACTORIAL HepG2 Assay for M06 Transcription Factor (Internal Marker) (AID 2282983);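 also: reporter transcript level by RT-PCR then capillary electrophoresis fluorescence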
Conditions: HepG2 Attagene TRANS M06 internal marker reporter
How it was run: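 Background control endpoint: reporter mRNA from transiently transfected HepG2 after 24 h dosing, detected by RT-PCR with capillary electrophoresis fluorescence. Analysed for gain versus DMSO.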
With `Cn1cc[nH]c1=S` the outcome was “inactive”.
For `CCOC(N)=O`, the outcome was “inactive”.
For `COS(C)(=O)=O`, the outcome was “inactive”.
With `CCCCOC(=O)c1ccccc1` the outcome was “inactive”.
In the case of `c1ccc2ncccc2c1`, the outcome is reported as “inactive”.
With `CCCCCCOC(=O)CC(CC(=O)OCCCCCC)(OC(=O)CCC)C(=O)OCCCCCC` the outcome was “inactive”.
In the case of `OC[C@H]1O[C@@H]2O[C@H]3[C@H](O)[C@@H](O)[C@@H](O[C@H]4[C@H](O)[C@@H](O)[C@@H](O[C@H]5[C@H](O)[C@@H](O)[C@@H](O[C@H]6[C@H](O)[C@@H](O)[C@@H](O[C@H]7[C@H](O)[C@@H](O)[C@@H](O[C@H]1[C@H](O)[C@H]2O)O[C@@H]7CO)O[C@@H]6CO)O[C@@H]5CO)O[C@@H]4CO)O[C@@H]3CO`, the outcome is reported as “inactive”.
With `COCc1nnc(-c2ccc[n+]([O-])c2)n1-c1c(Cl)c(Cl)cc2[nH]c(=O)c(=O)[nH]c12` the outcome was “inactive”.
In the case of `O=C(O)CO`, the outcome is reported as “inactive”.
In the case of `CCCCN1C(=O)[C@@H]([C@H](O)C2CCCCC2)NC(=O)C12CCN(Cc1ccc(Oc3ccc(C(=O)O)cc3)cc1)CC2`, the outcome is reported as “inactive”.
With `NC(=O)N1c2ccccc2C=Cc2ccccc21` the outcome was “inactive”.
In the case of `O=C(N[C@H](CO)[C@H](O)c1ccc([N+](=O)[O-])cc1)C(Cl)Cl`, the outcome is reported as “inactive”.
With `CNC(C)=O` the outcome was “inactive”.
For `OCC(CO)(CO)CO`, the outcome was “inactive”.
With `O=S1(=O)CCCO1` the outcome was “inactive”.
For `C=CN1CCCC1=O`, the outcome was “inactive”.
With `O=C(O)c1ccc2c(c1)nc(C(=O)NC1CCN(C3CC3)CC1)n2Cc1cc(-c2ccc(Cl)s2)on1` the outcome was “inactive”.
With `CC(C)CCCCCCOC(=O)C1CCCCC1C(=O)OCCCCCCC(C)C` (stereo not given) the outcome was “inactive”.
